# Data reported in PubChem BioAssay (Tox21).
# “And” between values parts separate entries of the source, which are not always exact repeats. Equal entries are not always repeated. Results filed as inconclusive are left out. Where a structure was tested more than once in an assay, its records may differ in their call. The source made the active and inactive calls. The call rests on the fitted dose curve; in most records, active means well fitted curve in the direction sought with a large enough effect in the repeat runs; inconclusive means weak or mixed curves; inactive means no such curve, though single readings can be large; an effect the other way counts as inactive or inconclusive.
# Columns and labels:
# [1] = biological target: Cytochrome P450 2C19 (Homo sapiens) (UniProt P33261); assay: Cytochrome P450 Family 2 Subfamily C Member 19 (CYP2C19) small molecule antagonists: luciferase reporter qHTS assay (AID 1671197); further: nearly all actives have a fitted effect of over 65% in size; on activity change, negative = inhibition: series mostly up to about 120 µM
# Method in brief: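 P450-Glo CYP2C19 system: enzyme-substrate mix with compound 10 min at room temperature, then NADPH regeneration solution, 1 h at 37C. Proluciferin-to-luciferin conversion detected by luminescence after 20 min with detection reagent; ketoconazole as positive control.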
# [2] = biological target: Cytochrome P450 2C9 (Homo sapiens) (UniProt P11712); assay: Cytochrome P450 Family 2 Subfamily C Member 9 (CYP2C9) small molecule antagonists: luciferase reporter qHTS assay (AID 1671198); further: nearly all actives have a fitted effect of over 50% in size; on activity change, negative = inhibition: series mostly up to about 120 µM
# Method in brief: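 Enzyme-substrate mix preincubated with compound 10 min at room temperature; reaction started with NADPH regeneration solution, 1 h 37C. Luminescent luciferin product read after 20 min detection reagent.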
# [3] = biological target: Cytochrome P450 1A2 (Homo sapiens) (UniProt P05177); assay: Cytochrome P450 Family 1 Subfamily A Member 2 (CYP1A2) small molecule antagonists: luciferase reporter qHTS assay (AID 1671199); further: nearly all actives have a fitted effect of over 50% in size; on activity change, negative = inhibition: series mostly up to about 120 µM
# Method in brief: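 Steps: enzyme-substrate mix dispensed; test compounds and furafylline control pinned in; 10 min room temperature; NADPH regeneration solution added, 1 h; reaction stopped with luciferin detection reagent; luminescence read after 20 min.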
# [4] = biological target: Voltage-gated inwardly rectifying potassium channel KCNH2 (Homo sapiens) (UniProt Q12809); assay: Human Ether-a-go-go-Related Gene (hERG) channel small molecule antagonists: fluorescence cell-based qHTS assay (AID 1671200); further: nearly all actives have a fitted effect of over 50% in size;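 on activity change, negative = inhibition: hERG-expressing U2OS cells given a thallium stimulus after FluxOR II dye loading; series mostly up to about 77 µM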
# Method in brief: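 Quantitative HTS in hERG-U2OS cells: thallium entry through the channel reports activity, read as continuous 480/540 nm fluorescence over 2 min after stimulus addition.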
# [5] = biological target: Cytochrome P450 3A4 (Homo sapiens) (UniProt P08684); assay: Cytochrome P450 Family 3 Subfamily A Member 4 (CYP3A4) small molecule antagonists: luciferase reporter qHTS assay (AID 1671201); further: nearly all actives have a fitted effect of over 50% in size; on activity change, negative = inhibition: series mostly up to about 120 µM
# Method in brief: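 Inhibition of CYP3A4 is measured as loss of light: the enzyme converts a proluciferin substrate to luciferin, detected luminescently. Reaction ran 1 h at room temperature with NADPH regeneration after a 10 min compound preincubation.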
# On the % scale 0 is the no-effect control and ±100 the full control effect; potency means the concentration at half of the fitted maximal effect.
# Sequence of Cytochrome P450 1A2 (Homo sapiens) (P05177 whole entry, looked up): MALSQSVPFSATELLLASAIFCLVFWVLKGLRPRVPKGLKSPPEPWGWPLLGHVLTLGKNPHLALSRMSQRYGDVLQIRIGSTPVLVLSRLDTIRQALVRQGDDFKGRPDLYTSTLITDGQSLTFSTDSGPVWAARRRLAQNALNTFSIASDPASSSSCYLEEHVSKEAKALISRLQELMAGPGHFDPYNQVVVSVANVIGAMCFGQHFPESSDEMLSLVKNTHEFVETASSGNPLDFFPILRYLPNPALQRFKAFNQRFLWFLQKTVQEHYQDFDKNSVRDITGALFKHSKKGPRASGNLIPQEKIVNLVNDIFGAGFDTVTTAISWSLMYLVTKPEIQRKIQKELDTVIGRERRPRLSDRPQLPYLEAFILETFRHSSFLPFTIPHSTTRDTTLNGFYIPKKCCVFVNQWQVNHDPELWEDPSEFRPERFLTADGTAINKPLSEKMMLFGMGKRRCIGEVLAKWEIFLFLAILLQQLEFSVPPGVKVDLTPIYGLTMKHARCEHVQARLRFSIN
# Sequence of Cytochrome P450 3A4 (Homo sapiens) (P08684 whole entry, looked up): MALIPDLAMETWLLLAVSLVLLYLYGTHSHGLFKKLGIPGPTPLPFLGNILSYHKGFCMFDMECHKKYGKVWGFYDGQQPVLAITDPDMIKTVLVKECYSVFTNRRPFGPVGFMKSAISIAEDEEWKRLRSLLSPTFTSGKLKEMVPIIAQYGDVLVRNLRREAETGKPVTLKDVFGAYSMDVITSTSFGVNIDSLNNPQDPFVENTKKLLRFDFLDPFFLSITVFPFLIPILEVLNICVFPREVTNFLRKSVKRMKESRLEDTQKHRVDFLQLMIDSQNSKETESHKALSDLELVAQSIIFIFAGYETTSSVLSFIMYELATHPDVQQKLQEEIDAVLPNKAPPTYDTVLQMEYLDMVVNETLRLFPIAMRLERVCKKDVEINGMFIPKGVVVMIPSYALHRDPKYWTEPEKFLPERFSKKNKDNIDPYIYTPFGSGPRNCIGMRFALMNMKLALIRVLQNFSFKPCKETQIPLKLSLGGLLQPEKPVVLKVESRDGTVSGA
# Sequence of Cytochrome P450 2C19 (Homo sapiens) (P33261 whole entry, looked up): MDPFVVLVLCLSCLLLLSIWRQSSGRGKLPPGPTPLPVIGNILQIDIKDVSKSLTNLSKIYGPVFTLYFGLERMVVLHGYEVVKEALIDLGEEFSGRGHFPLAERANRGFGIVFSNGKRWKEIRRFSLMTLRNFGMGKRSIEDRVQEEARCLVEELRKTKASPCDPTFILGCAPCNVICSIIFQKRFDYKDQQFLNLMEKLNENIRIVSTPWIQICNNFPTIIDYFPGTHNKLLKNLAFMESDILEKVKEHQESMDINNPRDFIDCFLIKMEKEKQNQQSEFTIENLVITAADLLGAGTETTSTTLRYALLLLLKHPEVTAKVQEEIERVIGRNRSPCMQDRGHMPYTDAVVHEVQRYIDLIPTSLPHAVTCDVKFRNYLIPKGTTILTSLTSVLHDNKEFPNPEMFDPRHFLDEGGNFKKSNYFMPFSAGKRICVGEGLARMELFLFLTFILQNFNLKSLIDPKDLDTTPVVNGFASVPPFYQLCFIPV
# Sequence of Voltage-gated inwardly rectifying potassium channel KCNH2 (Homo sapiens) (Q12809 whole entry, looked up): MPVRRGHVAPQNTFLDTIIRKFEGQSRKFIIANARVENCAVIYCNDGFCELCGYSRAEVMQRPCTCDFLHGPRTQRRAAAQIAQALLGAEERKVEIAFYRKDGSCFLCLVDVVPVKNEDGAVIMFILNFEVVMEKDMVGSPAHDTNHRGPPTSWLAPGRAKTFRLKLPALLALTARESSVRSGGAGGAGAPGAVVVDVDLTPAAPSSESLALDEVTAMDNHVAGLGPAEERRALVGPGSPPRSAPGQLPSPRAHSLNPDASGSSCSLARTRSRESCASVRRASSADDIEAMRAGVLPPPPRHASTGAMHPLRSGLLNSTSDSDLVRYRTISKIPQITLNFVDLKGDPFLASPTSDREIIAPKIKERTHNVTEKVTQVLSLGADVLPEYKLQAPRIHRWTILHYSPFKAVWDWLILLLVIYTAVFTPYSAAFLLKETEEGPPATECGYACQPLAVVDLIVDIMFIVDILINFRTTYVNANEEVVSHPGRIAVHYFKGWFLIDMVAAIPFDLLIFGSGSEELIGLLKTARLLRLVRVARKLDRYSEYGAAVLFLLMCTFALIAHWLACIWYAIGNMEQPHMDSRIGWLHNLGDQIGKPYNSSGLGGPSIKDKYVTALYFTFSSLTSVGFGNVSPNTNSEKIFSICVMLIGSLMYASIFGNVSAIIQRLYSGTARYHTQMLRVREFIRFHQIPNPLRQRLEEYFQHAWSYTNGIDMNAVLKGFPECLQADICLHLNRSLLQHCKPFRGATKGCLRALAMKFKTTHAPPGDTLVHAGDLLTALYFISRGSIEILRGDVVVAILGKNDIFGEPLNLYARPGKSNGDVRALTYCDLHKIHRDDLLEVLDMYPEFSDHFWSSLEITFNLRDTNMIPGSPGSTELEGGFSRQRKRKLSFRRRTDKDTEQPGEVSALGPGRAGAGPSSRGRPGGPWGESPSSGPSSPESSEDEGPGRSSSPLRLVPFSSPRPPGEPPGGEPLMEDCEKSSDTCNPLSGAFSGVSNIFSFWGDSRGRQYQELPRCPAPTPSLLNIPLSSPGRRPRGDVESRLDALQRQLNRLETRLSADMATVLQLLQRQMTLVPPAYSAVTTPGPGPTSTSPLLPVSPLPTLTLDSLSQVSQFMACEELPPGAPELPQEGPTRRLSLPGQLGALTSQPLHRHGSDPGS
# Sequence of Cytochrome P450 2C9 (Homo sapiens) (P11712 whole entry, looked up): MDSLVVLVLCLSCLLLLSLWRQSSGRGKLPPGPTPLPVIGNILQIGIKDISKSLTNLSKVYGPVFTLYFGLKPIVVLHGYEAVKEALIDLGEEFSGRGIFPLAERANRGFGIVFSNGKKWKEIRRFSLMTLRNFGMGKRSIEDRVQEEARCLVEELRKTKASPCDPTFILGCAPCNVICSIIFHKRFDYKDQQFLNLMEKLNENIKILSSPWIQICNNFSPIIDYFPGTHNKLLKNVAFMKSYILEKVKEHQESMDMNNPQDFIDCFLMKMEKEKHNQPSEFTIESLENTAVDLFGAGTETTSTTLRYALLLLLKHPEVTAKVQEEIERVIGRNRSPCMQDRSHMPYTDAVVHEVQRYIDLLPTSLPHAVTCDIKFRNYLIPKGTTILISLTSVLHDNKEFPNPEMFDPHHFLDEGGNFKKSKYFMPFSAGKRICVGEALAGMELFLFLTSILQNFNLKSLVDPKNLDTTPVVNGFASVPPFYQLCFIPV
Structure (SMILES),Potency [1],Potency [2],Potency [3],Potency [4],Potency [5],"activity change, negative = inhibition [4]","activity change, negative = inhibition [5]"
CC(=O)S[C@@H]1CC2=CC(=O)CC[C@]2(C)[C@H]2CC[C@@]3(C)[C@@H](CC[C@@]34CCC(=O)O4)[C@H]12,6.33 µM (active),,,,,,
O=C(NOCC1CC1)c1ccc(F)c(F)c1Nc1ccc(I)cc1Cl,0.246 µM (active),0.55 µM (active),15.5 µM (active),,,,
Oc1ccc(Cl)cc1Sc1cc(Cl)ccc1O,1.26 µM (active) and 1.55 µM (active),10 µM (active) and 7.76 µM (active),35.5 µM (active) and 27.5 µM (active),inactive,,,
Cc1ccc(-n2nc(C(C)(C)C)cc2NC(=O)Nc2ccc(OCCN3CCOCC3)c3ccccc23)cc1,3.89 µM (active),6.92 µM (active),,,,,
Cc1ccc(O)c2ncccc12,inactive,inactive,15.5 µM (active),,,,
CCCCCCCCOC(=O)c1ccc(O)cc1,22.4 µM (active) and 10 µM (active),31.6 µM (active) and 35.6 µM (active),19.9 µM (active) and 12.6 µM (active),inactive,,,
CCCCN1CCCC[C@H]1C(=O)Nc1c(C)cccc1C,inactive,inactive,17.4 µM (active),inactive,,,
COc1c(C)c2c(c(O)c1C/C=C(\C)CCC(=O)O)C(=O)OC2,inactive,inactive,inactive,inactive,inactive,,
CC(C)n1nc(-c2cc3cc(O)ccc3[nH]2)c2c(N)ncnc21,0.49 µM (active),2.45 µM (active),3.63 µM (active),inactive,,,
CCCCc1oc2ccc(NS(C)(=O)=O)cc2c1C(=O)c1ccc(OCCCN(CCCC)CCCC)cc1,9.77 µM (active),34.7 µM (active),inactive,0.848 µM (active),,,
CCCCCCCCCCCCCCCCCC[N+](C)(C)Cc1ccccc1,56.9 µM (active),40.3 µM (active),80.4 µM (active),2.78 µM (active),40.3 µM (active),,
CCCCCCCC[P+](CCCCCCCC)(CCCCCCCC)CCCCCCCC,7.06 µM (active),22.3 µM (active),39.7 µM (active),0.154 µM (active),,,
CC[C@@]1(O)C(=O)OCc2c1cc1n(c2=O)Cc2cc3c(CN(C)C)c(O)ccc3nc2-1,inactive,inactive,inactive,inactive,,,
COC(=O)c1cc(Cl)ccc1OC,inactive,inactive,2.88 µM (active),inactive,,,
O=c1c(-c2ccccc2)c1-c1ccccc1,7.76 µM (active),17.4 µM (active),1.15 µM (active),inactive,,,
O=C(N/N=C/c1ccccc1O)c1ccncc1,4.9 µM (active),2.19 µM (active),0.575 µM (active),inactive,,,
CCCCCCCC[N+](CCCCCCCC)(CCCCCCCC)CCCCCCCC,22.4 µM (active),35.5 µM (active),70.9 µM (active),0.69 µM (active),1.59 µM (active),,
Cc1[nH]cnc1C[C@H]1CCc2c(C)c3ccccc3n2C1=O,1.95 µM (active),0.49 µM (active),1.74 µM (active),5.36 µM (active),,,
CCCCCOC(=O)CCCC,inactive,inactive,inactive,inactive,,,

Structure (SMILES),Potency [1],Potency [2],Potency [3],Potency [4],Potency [5],"activity change, negative = inhibition [4]","activity change, negative = inhibition [5]"
O=c1cccccc1O,inactive,inactive,inactive,inactive,,,
C=CC(=O)OCCn1c(=O)n(CCOC(=O)C=C)c(=O)n(CCOC(=O)C=C)c1=O,2.83 µM (active),35.6 µM (active),39.9 µM (active),inactive,0.2 µM (active),,
Cc1cc(CCN2CCN(c3nsc4ccccc34)CC2)cc2c1NC(=O)CC2(C)C,71 µM (active),39.9 µM (active),35.6 µM (active),21.9 µM (active),17.8 µM (active),,
CN(C)[C@@H]1C(=O)C(C(N)=O)=C(O)[C@@]2(O)C(=O)C3=C(O)c4c(O)cccc4C[C@H]3C[C@@H]12,inactive,inactive,inactive,inactive,,,
O=C(Nc1cccc([N+](=O)[O-])c1)c1cc2ccccc2cc1O,79.6 µM (active),17.8 µM (active),3.56 µM (active),inactive,,,
Oc1ccc2c(c1)-c1ccccc1C2,39.9 µM (active),39.9 µM (active),5.03 µM (active),inactive,,,
CCCC/C=C/CCCCO,inactive,71 µM (active),inactive,inactive,inactive,,
Cc1cccc(CN2CCN(C(c3ccccc3)c3ccc(Cl)cc3)CC2)c1 (stereo not given),8.71 µM (active),13.8 µM (active),inactive,2.39 µM (active),,,
CCCCC(CC)CN=C(N)NC(N)=NCCCCCCN=C(N)NC(N)=NCC(CC)CCCC (stereo not given),17.4 µM (active),17.4 µM (active),32.3 µM (active),inactive,,,
C=C(C)C(=O)OCC[N+](C)(C)C,inactive,inactive,15.8 µM (active),inactive,inactive,,
Oc1cc2ccccc2c2ccccc12,1.12 µM (active),5.03 µM (active),0.0502 µM (active),inactive,6.33 µM (active),,
O=C(Nc1ccc(Oc2ccc(Cl)cc2)c(Cl)c1)c1cc(I)cc(I)c1O,inactive,38.9 µM (active),inactive,inactive,,,
O=C1C=CC(=O)N1c1ccc(Cc2ccc(N3C(=O)C=CC3=O)cc2)cc1,7.96 µM (active),5.64 µM (active),20 µM (active),34.7 µM (active),,,
CCCCCCCCCCCCCCCS(=O)(=O)Oc1ccccc1,4.36 µM (active),1.23 µM (active),inactive,inactive,inactive,,
CCOC(=O)O[C@]1(C(=O)OCCl)CC[C@H]2[C@@H]3CCC4=CC(=O)C=C[C@]4(C)[C@H]3[C@@H](O)C[C@@]21C,inactive,inactive,inactive,inactive,,,
CC(C)(C)C1CCC(CC2=C(O)c3ccccc3C(=O)C2=O)CC1 (stereo not given),inactive,1.95 µM (active),inactive,inactive,inactive,,
CC(=O)OCC(C)OC(C)=O (stereo not given),inactive,inactive,inactive,inactive,inactive,,
CN(C)c1ccc(SC#N)cc1,35.6 µM (active),17.8 µM (active),5.64 µM (active),inactive,inactive,,
Cc1cc(O)c(Cl)c(C)c1Cl,56.4 µM (active),inactive,17.8 µM (active),inactive,,,

Structure (SMILES),Potency [1],Potency [2],Potency [3],Potency [4],Potency [5],"activity change, negative = inhibition [4]","activity change, negative = inhibition [5]"
OCCN1CCN(CC/C=C2/c3ccccc3Sc3ccc(C(F)(F)F)cc32)CC1,34.7 µM (active),inactive,19.5 µM (active),2.13 µM (active),,,
OCCCCCCCCCCCCBr,inactive,inactive,40.5 µM (active),inactive,inactive,,
Cc1cc(N)c(S(=O)(=O)O)cc1Cl,inactive,28.6 µM (active),inactive,inactive,,,
[O-][n+]1ccccc1SSc1cccc[n+]1[O-],0.536 µM (active),1.51 µM (active),2.81 µM (active),,,14% [at 15.8 µM] (inactive),7.02% [at 23.6 µM] (inactive)
CN(C)C(=O)C1(N2CCCCC2)CCN(CC[C@@]2(c3ccc(Cl)c(Cl)c3)CN(C(=O)c3ccccc3)CCO2)CC1,1.67 µM (active),37.3 µM (active),inactive,11.5 µM (active),0.744 µM (active),,
CCCCCCOC(=O)c1ccc(O)cc1,11.3 µM (active) and 20 µM (active),35.6 µM (active) and 39.9 µM (active),11.3 µM (active) and 8.94 µM (active),,79.8 µM (active) and inactive,,
C/C=C(\C)C(=O)OCc1ccccc1,inactive,inactive,35.6 µM (active),inactive,inactive,,
O=C(OCC(COC(=O)c1ccccc1)(COC(=O)c1ccccc1)COC(=O)c1ccccc1)c1ccccc1,3.55 µM (active),5.63 µM (active),inactive,inactive,inactive,,
CC1(C)CCC(C)(C)c2cc(C(=O)Nc3ccc(C(=O)O)cc3)ccc21,inactive,71 µM (active),inactive,,inactive,,
CN(C)c1ccc(C2(c3ccc(N(C)C)cc3)OC(=O)c3cc(N(C)C)ccc32)cc1,1.41 µM (active),3.16 µM (active),inactive,inactive,2 µM (active),,
CC[C@H]1O[C@]2(CC[C@@H]1C)C[C@@H]1C[C@@H](C/C=C(\C)C[C@@H](C)/C=C/C=C3\CO[C@@H]4[C@H](O)C(C)=C[C@@H](C(=O)O1)[C@]34O)O2,19.8 µM (active),12.5 µM (active),inactive,inactive,5.59 µM (active),,
CCCCCCCCCOC(=O)c1ccc(O)cc1,1.97 µM (active),6.24 µM (active),27.9 µM (active),inactive,39.4 µM (active),,
CCC1OCC(COc2ccc(Oc3ccccc3)cc2)O1 (stereo not given),17.8 µM (active),28.3 µM (active),25.2 µM (active),,inactive,,
Clc1ccc2nsnc2c1NC1=NCCN1,inactive,inactive,inactive,inactive,inactive,,
CCCCCCCCS(=O)C(C)Cc1ccc2c(c1)OCO2 (stereo not given),40.7 µM (active),1.62 µM (active),28.8 µM (active),35.4 µM (active),5.75 µM (active),,
Cc1cc(O)c(C(C)(C)C)cc1Sc1cc(C(C)(C)C)c(O)cc1C,0.398 µM (active),2.51 µM (active),39.8 µM (active),inactive,5.63 µM (active),,
CCCCCCCCn1sc(Cl)c(Cl)c1=O,6.33 µM (active),3.17 µM (active),11.2 µM (active),12.3 µM (active),20 µM (active),,
CC(C)(C)CC(C)(C)c1ccc(OCCOCC[N+](C)(C)Cc2ccccc2)cc1,inactive,79.6 µM (active) and inactive,inactive,,inactive,,
CC(C)(C)c1ccc(C(=O)O)cc1,inactive,inactive,inactive,,inactive,,
